Test results as given in PubChem BioAssay AID1159580 (chemical genetic matrix, 2015).
The whole screen tested about 5,500 compounds, of which about 2,000 (36%) were called active. Not shown: some 18% with an inconclusive outcome. Cut-off read from the data, not from the text of the source: active = normalized growth mostly below about 0.91 (no sharp cut-off); inconclusive = no clear call, values can overlap the other calls; inactive = mostly above about 0.92. The list shows a part of the results.

Assay: chemical genetic growth profiling, strain panel (AID 1159580);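 note: tested at 20 µM; growth read once vehicle control cultures reached saturation at 30 °C; 1 = growth at the plate median or of vehicle wells; lower values mean less growth of the strain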
Settings: growth OD

Measured: normalized growth

C[CH2][Hg][S]c1ccccc1C(=O)O
active: S. cerevisiae deletion strains, locus YJR075W, strain HOC1, active compounds read low 0.0601 | S. cerevisiae deletion strains, locus YKL009W, strain mrt4, active compounds read low 0.078 | S. cerevisiae deletion strains, locus YKL068W, active compounds read low 0.0532 | S. cerevisiae deletion strains, locus YKL085W, strain MDH1 (second series), active compounds read low 0.0507 | S. cerevisiae deletion strains, locus YKL085W, strain MDH1, active compounds read low 0.0507 | S. cerevisiae deletion strains, locus YKL160W, strain elf1, active compounds read low 0.0622 | S. cerevisiae deletion strains, locus YKL190W, strain CNB1, active compounds read low 0.0466 | S. cerevisiae deletion strains, locus YKR001C, strain vps1, active compounds read low 0.0606 | S. cerevisiae deletion strains, locus YKR026C, strain gcn3, active compounds read low 0.0601 | S. cerevisiae deletion strains, locus YKR091W, strain srl3, active compounds read low 0.0575 | S. cerevisiae deletion strains, locus YLL001W, strain dnm1, active compounds read low 0.058 | S. cerevisiae deletion strains, locus YLL026W, active compounds read low 0.0549 | S. cerevisiae deletion strains, locus YLL041C, strain sdh2, active compounds read low 0.0553 | S. cerevisiae deletion strains, locus YLR027C, strain aat2, active compounds read low 0.0538 | S. cerevisiae deletion strains, locus YLR039C, strain RIC1, active compounds read low 0.0815 | S. cerevisiae deletion strains, locus YLR058C, strain SHM2, active compounds read low 0.0473 | S. cerevisiae deletion strains, locus YLR102C, strain apc9, active compounds read low 0.0603 | S. cerevisiae deletion strains, locus YLR113W, strain HOG1, active compounds read low 0.153 | S. cerevisiae deletion strains, locus YLR221C, strain rsa3, active compounds read low 0.0597 | S. cerevisiae deletion strains, locus YLR258W, strain gsy2, active compounds read low 0.0592 | S. cerevisiae deletion strains, locus YLR262C, strain YPT6 (second series), active compounds read low 0.0742 | S. cerevisiae deletion strains, locus YLR262C, strain YPT6, active compounds read low 0.105 | S. cerevisiae deletion strains, locus YLR268W, strain sec22, active compounds read low 0.0621 | S. cerevisiae deletion strains, locus YLR320W, strain mms22, active compounds read low 0.0814 | S. cerevisiae deletion strains, locus YLR330W, strain CHS5, active compounds read low 0.0525 | S. cerevisiae deletion strains, locus YLR342W, strain FKS1 (second series), active compounds read low 0.0638 | S. cerevisiae deletion strains, locus YLR342W, strain FKS1, active compounds read low 0.0616 | S. cerevisiae deletion strains, locus YLR357W, strain rsc2, active compounds read low 0.112 | S. cerevisiae deletion strains, locus YLR370C, strain arc18, active compounds read low 0.0588 | S. cerevisiae deletion strains, locus YLR371W, strain rom2, active compounds read low 0.0587 | S. cerevisiae deletion strains, locus YLR384C, strain iki3, active compounds read low 0.0582 | S. cerevisiae deletion strains, locus YLR418C, strain cdc73, active compounds read low 0.0891 | S. cerevisiae deletion strains, locus YML016C, strain PPZ1, active compounds read low 0.0465 | S. cerevisiae deletion strains, locus YML032C, strain rad52, active compounds read low 0.0656 | S. cerevisiae deletion strains, locus YML120C, strain ndi1, active compounds read low 0.0572 | S. cerevisiae deletion strains, locus YML124C, strain tub3, active compounds read low 0.0558 | S. cerevisiae deletion strains, locus YMR058W, strain fet3, active compounds read low 0.0565 | S. cerevisiae deletion strains, locus YMR078C, strain ctf18, active compounds read low 0.0699 | S. cerevisiae deletion strains, locus YMR125W, strain sto1, active compounds read low 0.0708 | S. cerevisiae deletion strains, locus YMR129W, active compounds read low 0.0561 | S. cerevisiae deletion strains, locus YMR205C, strain PFK2, active compounds read low 0.0823 | S. cerevisiae deletion strains, locus YMR223W, strain ubp8, active compounds read low 0.0597 | S. cerevisiae deletion strains, locus YMR231W, strain pep5, active compounds read low 0.0664 | S. cerevisiae deletion strains, locus YMR263W, strain SAP30, active compounds read low 0.0559 | S. cerevisiae deletion strains, locus YMR307W, strain GAS1, active compounds read low 0.0969 | S. cerevisiae deletion strains, locus YNL067W, strain RPL9B, active compounds read low 0.0481 | S. cerevisiae deletion strains, locus YNL071W, strain lat1, active compounds read low 0.0589 | S. cerevisiae deletion strains, locus YNL128W, strain TEP1, active compounds read low 0.0596 | S. cerevisiae deletion strains, locus YNL153C, strain GIM3, active compounds read low 0.0483 | S. cerevisiae deletion strains, locus YNL183C, strain NPR1, active compounds read low 0.004 | S. cerevisiae deletion strains, locus YNL209W, strain ssb2, active compounds read low 0.057 | S. cerevisiae deletion strains, locus YNL233W, strain BNI4, active compounds read low 0.0515 | S. cerevisiae deletion strains, locus YNL248C, strain rpa49, active compounds read low 0.0737 | S. cerevisiae deletion strains, locus YNL250W, strain rad50, active compounds read low 0.0619 | S. cerevisiae deletion strains, locus YNL271C, strain bni1, active compounds read low 0.0596 | S. cerevisiae deletion strains, locus YNL298W, strain CLA4, active compounds read low 0.0571 | S. cerevisiae deletion strains, locus YNL307C, strain MCK1, active compounds read low 0.0641 | S. cerevisiae deletion strains, locus YNL322C, strain KRE1 (second series), active compounds read low 0.0632 | S. cerevisiae deletion strains, locus YNL322C, strain KRE1, active compounds read low 0.0468 | S. cerevisiae deletion strains, locus YNR049C, strain mso1, active compounds read low 0.0543 | S. cerevisiae deletion strains, locus YNR052C, strain pop2, active compounds read low 0.061 | S. cerevisiae deletion strains, locus YOL006C, strain TOP1, active compounds read low 0.0904 | S. cerevisiae deletion strains, locus YOL012C, strain htz1 0.178 | S. cerevisiae deletion strains, locus YOL147C, strain pex11, active compounds read low 0.0589 | S. cerevisiae deletion strains, locus YOR001W, strain rrp6, active compounds read low 0.0639 | S. cerevisiae deletion strains, locus YOR061W, strain CKA2, active compounds read low 0.0446 | S. cerevisiae deletion strains, locus YOR069W, strain VPS5, active compounds read low 0.0457 | S. cerevisiae deletion strains, locus YOR070C, strain gyp1, active compounds read low 0.0575 | S. cerevisiae deletion strains, locus YOR080W, strain dia2, active compounds read low 0.0641 | S. cerevisiae deletion strains, locus YOR083W, strain WHI5, active compounds read low 0.0608 | S. cerevisiae deletion strains, locus YOR106W, strain vam3, active compounds read low 0.0597 | S. cerevisiae deletion strains, locus YOR136W, strain idh2, active compounds read low 0.0686 | S. cerevisiae deletion strains, locus YOR144C, strain elg1, active compounds read low 0.0566 | S. cerevisiae deletion strains, locus YOR184W, strain ser1, active compounds read low 0.065 | S. cerevisiae deletion strains, locus YOR231W, strain MKK1, active compounds read low 0.125 | S. cerevisiae deletion strains, locus YOR265W, strain rbl2, active compounds read low 0.0558 | S. cerevisiae deletion strains, locus YOR270C, strain vph1, active compounds read low 0.0908 | S. cerevisiae deletion strains, locus YOR290C, strain snf2, active compounds read low 0.0723 | S. cerevisiae deletion strains, locus YOR316C, strain cot1, active compounds read low 0.0555 | S. cerevisiae deletion strains, locus YPL051W, strain arl3, active compounds read low 0.0607 | S. cerevisiae deletion strains, locus YPL055C, strain LGE1, active compounds read low 0.0725 | S. cerevisiae deletion strains, locus YPL078C, strain atp4, active compounds read low 0.0632 | S. cerevisiae deletion strains, locus YPL106C, strain sse1, active compounds read low 0.0983 | S. cerevisiae deletion strains, locus YPL240C, strain hsp82, active compounds read low 0.0533 | S. cerevisiae deletion strains, locus YPL241C, strain CIN2, active compounds read low 0.0538 | S. cerevisiae deletion strains, locus YPL256C, strain CLN2, active compounds read low 0.135 | S. cerevisiae deletion strains, locus YPR119W, strain clb2, active compounds read low 0.0599 | S. cerevisiae deletion strains, locus YPR141C, strain kar3, active compounds read low 0.0633 | S. cerevisiae deletion strains, locus YPR163C, strain tif3, active compounds read low 0.0679 | S. cerevisiae deletion strains, locus YPR167C, strain met16, active compounds read low 0.0597 | S. cerevisiae deletion strains, strain wtn01, active compounds read low 0.0565 | S. cerevisiae strains, strain wild type, active compounds read low 0.0464
